Compound activity from PubChem.
Shown are actives, neighbours in structure and some others; about 3.3% of the full set was active somewhere.
ERa SRC1 pot – enhancers of ERα–SRC-1 coactivator binding, primary screen, biochemical, TR-FRET, ERα LBD, low estradiol. Estrogen receptor (Homo sapiens), P03372. 1.3% of 86,000 active. AID 639, 2007. coactivator binding (% of control), % at 25.6 µM. TR-FRET ERalpha-LBD/SRC-Cy5 coactivator binding, 2 h; 100 = basal binding, no effect; in the data active = activity above about 200%;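 also: binding measured in presence of low estradiol as agonist stimulus; 0% = peptide alone without receptor and 100% = receptor with peptide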
ERa coact inh – ERα–SRC-1 coactivator interaction inhibitors, primary screen, biochemical, TR-FRET, ERα LBD, estradiol-bound. inhibition, % at 25.6 µM. Estrogen receptor (Homo sapiens), P03372. TR-FRET ER-alpha LBD / SRC-1 peptide. AID 629, 2007. 1.7% of 86,000 active; in the data active = inhibition above about 50%;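 also: 0% = receptor plus peptide control and 100% = peptide only without receptor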
Candida biofilm – clotrimazole potentiators killing Candida biofilms, primary screen, with clotrimazole, Alamar Blue; C. albicans biofilm + clotrimazole; AID 834, 2007; inhibition, % at 6 µM; 0.14% of 85,000 active;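 active = inhibition above 20%; inactive = inhibition below 20%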;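 also: preformed 24 hr biofilms exposed to compound for 48 hr; 0% = biofilm without compound and 100% = blank killed by clotrimazole plus chlorhexidine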
ERb coact inh – inhibitors of ERβ-SRC1 coactivator interaction, primary screen, biochemical, TR-FRET, ERβ LBD, SRC-1 peptide | Estrogen receptor beta (Homo sapiens), Q92731 | TR-FRET ER-beta LBD / SRC1-Cy5 peptide binding; receptor agonist-loaded with 1 µM estradiol | inhibition, % at 25.6 µM | 1.3% of 86,000 active | AID 633, 2007;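 active = compounds whose percent inhibition of the receptor-coactivator binding signal exceeds about 50% in the single-dose screen, limit read from the data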;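 also: 0% = receptor plus peptide wells without compound and 100% = peptide-only wells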
Target sequence (Q92731 whole entry, looked up, the tested form may be a part): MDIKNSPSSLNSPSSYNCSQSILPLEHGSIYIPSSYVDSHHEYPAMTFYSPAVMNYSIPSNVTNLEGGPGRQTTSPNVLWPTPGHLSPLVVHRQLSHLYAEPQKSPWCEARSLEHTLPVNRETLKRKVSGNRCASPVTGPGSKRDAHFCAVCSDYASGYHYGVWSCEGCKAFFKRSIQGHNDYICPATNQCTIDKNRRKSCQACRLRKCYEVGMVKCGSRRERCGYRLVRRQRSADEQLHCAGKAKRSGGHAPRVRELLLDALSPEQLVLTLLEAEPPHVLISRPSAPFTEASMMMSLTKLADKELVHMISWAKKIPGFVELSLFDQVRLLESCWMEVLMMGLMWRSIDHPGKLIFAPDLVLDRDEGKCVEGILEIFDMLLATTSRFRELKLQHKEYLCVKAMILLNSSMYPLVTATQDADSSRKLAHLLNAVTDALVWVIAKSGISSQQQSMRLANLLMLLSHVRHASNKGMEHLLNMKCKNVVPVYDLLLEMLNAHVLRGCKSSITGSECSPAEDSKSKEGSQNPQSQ
Smad3 inh – Smad3/FoxH1 peptide binding inhibitors, primary screen, biochemical, TR-FRET; inhibition, % at 25 µM; AID 630, 2007; Mothers against decapentaplegic homolog 3 (Homo sapiens), P84022; TR-FRET Smad3/Dy647-FoxH1 peptide binding, europium anti-His; 0.29% of 88,000 active;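 active = compounds that reduce the energy-transfer binding signal between the protein and its labelled peptide by more than half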;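 also: 0% = Smad3 plus labelled peptide maximal FRET and 100% = peptide-only background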
FAK blocker – FAK kinase inhibitors, primary screen, biochemical; Focal adhesion kinase 1 (Homo sapiens), Q05397; biochemical FAK kinase activity assay; inhibition, %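 (tested at 7 µM)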; 0.84% of 97,000 active; AID 727, 2007; in the data active = inhibition above about 19%;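 also: 0% = DMSO and 100% = reference compound high control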
* hit, by the source's call; nt = not tested or not shown; [ ] = dose if it differs, or a comment.

SMILES	ERa SRC1 pot	ERa coact inh	Candida biofilm	ERb coact inh	Smad3 inh	FAK blocker
Cc1ccc(C(=O)c2sc3nsc(C)c3c2N)cc1	84	5	0	10	1	2
O=C(OCc1nc2ccc(Cl)cc2n1CCO)c1ccc2c(c1)OCO2	nt	nt	nt	nt	nt	-4
C=CCn1c(=O)c(C#N)cc2c(=O)n3ccccc3nc21	41	55*	11	57*	8	4
CCCCn1c(SCC(=O)NC(=O)NCc2ccco2)nc2cc(S(N)(=O)=O)ccc21	80	58*[fluorescence artefact?]	9	43	-7	16
N#Cc1cc(Oc2cccnc2)c(Oc2cccnc2)cc1C#N	46	46	-6	61*[fluorescence artefact?]	1	-2
O=C(Cn1ncc2c(=O)oc3ccccc3c21)Nc1nc2ccccc2s1	429*	6	7	-4	5	0
Cc1ccc2c(COC(=O)c3n[nH]c4ccccc34)cc(=O)oc2c1	200*	16	-3	15	-19	nt
COc1ccc(-n2cnnc2SCC(=O)c2cc(C)n(Cc3cccs3)c2C)cc1	248*[fluorescence artefact?]	21	0	25	-11	-1
O=C(NC1CCCCC1)C(c1ccccc1)N1CCc2ccccc21 (centres undefined)	95	99*[fluorescence artefact?]	9	-1	10	2
COc1cccc(OCc2nc3ncc(Br)cc3[nH]2)c1	104	4	3	8	17	-1
N=C(N)SCCON1C(=O)c2ccccc2C1=O	nt	nt	nt	nt	3	nt
CCN(CC)CC[n+]1ccc2c(C)c3[nH]c4ccc(O)cc4c3c(C)c2c1	nt	nt	nt	nt	68*	nt
CCOc1ccc(NC(=O)c2ccc(S(=O)(=O)N(C)C)cc2)cc1	112	5	3	-6	0	nt
CCCn1c(SCC(=O)Nc2sc(C)c(C)c2C(=O)OC)nc2c1c(=O)n(C)c(=O)n2C	246*	51*	5	47	6	nt
CC(NC(=O)CSc1nnc(CC(=O)Nc2ccc(Cl)c(Cl)c2)n1C)c1ccccc1 (centres undefined)	97	-2	3	-7	-6	-2
O=C(CN1CCN(C2CCCCC2)CC1)NCCC1=CCCCC1	154	-11	8	-10	3	-5
O=C(CSc1nnc(CNC(=O)c2c(F)cccc2Cl)o1)Nc1ccc2c(c1)OCCO2	101	-2	-6	1	22	-3
O=C(NCc1cccs1)c1cc(-c2cccs2)on1	114	-5	7	-6	8	8
Cc1ccc2oc(-c3ccc(NC(=O)c4ccc5c(c4)OCO5)cc3)nc2c1	nt	nt	nt	nt	nt	2
Nc1nc2c(ncn2[C@@H]2CC[C@@H](CO)O2)c(=O)n1C(=O)c1ccccc1	nt	nt	nt	nt	1	nt
Cc1cc(C(=O)Nc2sc3c(c2C#N)CCC3)no1	40	53*[fluorescence artefact?]	3	64*	11	0
Cc1cc(C)c(S(=O)(=O)NCCn2c(C)cc3ccccc32)c(C)c1	146	0	8	1	5	-1
CC1(C)[C@@H](CC(=O)O)CCC[C@H]1CC(=O)O	nt	nt	nt	nt	5	nt
Cc1ccnc(NC2(C(F)(F)F)N=C(c3ccccc3)NC2=O)c1 (centres undefined)	nt	nt	nt	nt	nt	-1
COc1ccccc1OCC(=O)Nc1sc2c(c1C(=O)NCC1CCCO1)CCC2 (centres undefined)	nt	nt	nt	nt	nt	-6
SMILES	ERa SRC1 pot	ERa coact inh	Candida biofilm	ERb coact inh	Smad3 inh	FAK blocker
Cn1cc(NC(=O)c2cc(NC(=O)c3cc(NC=O)cn3C)cn2C)cc1C(=O)NCCC(=N)N	44	61*	-5	71*	14	nt
Cc1ccc(S(=O)(=O)N/N=C/c2c(C)nn(-c3ccccc3)c2C)cc1	nt	nt	nt	nt	nt	-2
Cc1onc(-c2ccccc2Cl)c1C(=O)NCc1ccccn1	112	-5	-3	-1	-2	1
O=c1cc(CSc2nnnn2-c2ccccc2)nc(Nc2ccc(F)cc2)[nH]1	373*	53*	-1	32	2	7
CCOC(=O)N1CCC(n2c(SCC(=O)N3CCC(C)CC3)nc3ccccc3c2=O)CC1	108	-9	24*	4	1	-5
Cc1cc(C=O)c2c(c1)C=CC1(Oc3ccccc3C(=O)N1C)O2 (centres undefined)	91	-5	7	8	4	4
CCOC(=O)Cc1csc(NC(=O)c2c(O)c3ccccc3n(C)c2=O)n1	105	2	10	13	12	nt
O=C(NCc1cccs1)O[C@H]1C[C@H]2CC[C@@H]1C2	nt	nt	nt	nt	3	nt
COc1ccc(NC(=O)CSc2nnc(-c3cccs3)n2-c2ccccc2)cc1	323*[fluorescence artefact?]	16	7	4	-81	-28
Cc1nc(Oc2cccc(Cl)c2)c2oc3ccccc3c2n1	93	1	-5	74*[fluorescence artefact?]	-6	-1
COC(=O)c1ccccc1NC(=O)C1CCCN(S(=O)(=O)c2ccc(OC)cc2)C1 (centres undefined)	115	-1	-3	3	3	1
COC(=O)c1ccc(CSc2nc3c(cnn3-c3ccccc3)c(=O)[nH]2)o1	258*[fluorescence artefact?]	-38	7	-18	12	-4
CC(C)[C@@H]1O[C@H](/C=C/c2ccccc2)OCC1(C)C	nt	nt	nt	nt	4	nt
Cc1nc2c(c(=O)n1CC1CCCO1)c1nc3ccccc3nc1n2Cc1ccc2c(c1)OCO2 (centres undefined)	108	69*[fluorescence artefact?]	4	58*[fluorescence artefact?]	0	nt
Cn1c(C(=O)NCCN2CCCCCC2)cc2c(=O)n(C)c3ccccc3c21	178	72*[fluorescence artefact?]	-1	35	4	14
O=C(O)c1cc(-c2ccncc2)nc2ccccc12	nt	nt	nt	nt	4	nt
CN1CCC[C@H](C(=O)OCC(=O)[C@]2(O)CC[C@@H]3[C@H]4CCC5=CC(=O)CC[C@@]5(C)[C@@H]4[C@@H](O)C[C@]32C)C1	nt	nt	nt	nt	3	nt
COC(=O)CSc1nc2cc(C)cc(C)c2cc1C#N	210*	1	3	10	-11	-5
Cc1ccc(-c2nc(S(=O)(=O)c3ccc(F)cc3)c(SCC(=O)NCC3CCCO3)o2)cc1 (centres undefined)	107	67*[fluorescence artefact?]	2	25	-8	0
COc1ccc(OC)c(C2/C(=C(\O)c3c(C)nc4ccccn34)C(=O)C(=O)N2CCCN(C)C)c1 (centres undefined)	108	-10	6	-13	13	nt
CCOC(=O)CNc1c(N2CCN(c3ccccn3)CC2)c(=O)c1=O	125	-8	-2	-14	7	-2
COc1ccc(-c2cc(C(=O)Nc3cccc(C(C)=O)c3)no2)cc1	228*[fluorescence artefact?]	16	-2	10	-1	-2
COc1ccc2nc(SCC(=O)Nc3ccc4sc(C)nc4c3)c(C#N)cc2c1	nt	nt	nt	nt	nt	-125
O=C(NCc1ccco1)C1CN(S(=O)(=O)c2ccccc2)CCN1S(=O)(=O)c1ccccc1 (centres undefined)	105	33	2	19	1	1
CSc1nc(NCc2ccco2)c2sc3nc(C(C)C)c4c(c3c2n1)CC(C)(C)OC4	nt	nt	nt	nt	nt	1
O=C(Nc1cccnc1)c1c(F)c(F)c(F)c(F)c1F	105	1	23*	1	-9	0
